We go through four targets from the supplement of paper PMC8387472.

Conditions in all cases: mESC; 2uM; 72 h treatment, harvest day 5
Compound in experiment [1]: Cc1cc(C)nc(SCC(=O)Nc2ncc(Cc3cccc4ccccc34)s2)n1
The experiment is described as follows: fraction of edited reads among all mapped reads; higher = more Cas9 editing.

Compound in experiment [2]: Cc1ccc(C(=O)NCCCCCC(=O)Nc2ccccc2N)cc1
Described as above.

Compound in experiment [3]: Cc1cccc(CC(=O)N2CCc3c2ccc(-c2cn(C)c4ncnc(N)c24)c3F)n1
The experiment is described as above.

Compound in experiment [4]: NC(=O)c1ccc2nc(-c3ccc(Oc4ccc(Cl)cc4)cc3)[nH]c2c1 [Chk 2 inhibitor II (BML-277)]
The description is as above.

Compound in a further experiment: Nc1cc(F)ccc1NC(=O)c1ccc(CNC(=O)/C=C/c2cccnc2)cc1 [Tucidinostat (Chidamide)]
The description is as above.

Compound in a further experiment: Nc1nc2[nH]cc(CCc3ccc(C(=O)N[C@@H](CCC(=O)O)C(=O)O)cc3)c2c(=O)[nH]1 [Pemetrexed]
The experiment is described as above.

Compound in experiment [5]: Nc1ncnc2c1c(-c1cnc3[nH]ccc3c1)nn2C1CCCC1
The description is as above.

Compound in experiment [6]: O=C(c1cccc(Cl)c1F)N1CCN(Cc2cccc(Nc3nccs3)n2)CC1
The experiment is described as above.

Compound in another experiment: O=C1Cc2c([nH]c3ccc(Br)cc23)-c2ccccc2N1 [Kenpaullone]
Described as above.

Compound in a further experiment: O=c1c(-c2ccc(O)cc2)coc2cc(O)cc(O)c12 [Genistein]
Described as above.

Compound in experiment [7]: O=c1cc(N2CCOCC2)oc2c(-c3ccc4c(c3)OCCO4)csc12
The description is as above.

Compound in the next experiment: S=c1[nH]cnc2nc[nH]c12 [Mercaptopurine (6-MP)]
Described as above.

Compound in experiment [8]: S=c1nc[nH]c2nc[nH]c12 [6-Mercaptopurine (6-MP) Monohydrate]
Described as above.

Compound in experiment [9]: CC(=O)O/N=C1\C(=O)N(Cc2cc(Cl)ccc2Cl)c2ccc(Cl)cc21
Nature of the experiment: fraction of microhomology deletions among edited reads; higher = more MH deletions.

Compound in experiment [10]: CC(C)(C#N)c1ccc(N2C(=O)OCc3cnc4ccc(-c5cnc6ccccc6c5)cc4c32)cc1
The experiment is described as above.

Compound in experiment [11]: CCCCOc1c(C(=O)c2c(F)cc(C)cc2F)c[nH]c2nncc1-2
Described as above.

Compound in experiment [12]: CCN1CCN(CC(=O)Nc2ccc(-c3cccc4c(=O)cc(N5CCOCC5)oc34)c3sc4ccccc4c23)CC1
Described as above.

Compound in experiment [13]: CCc1c2c(nc3ccc(OC(=O)N4CCC(N5CCCCC5)CC4)cc13)-c1cc3c(c(=O)n1C2)COC(=O)[C@]3(O)CC [Irinotecan HCl Trihydrate]
The description is as above.

Compound in experiment [14]: CCn1c(=O)c(-c2ccc(Cl)cc2Cl)cc2cnc(Nc3ccc(N4CCNCC4)c(F)c3)nc21
The experiment is described as above.

Compound in experiment [15]: CNc1ccc([N+](=O)[O-])c(Nc2ccc3[nH]ncc3c2)n1
Described as above.

With “16.0 (DMSO control at this site: 1-bp insertion 0.172, MH deletion 0.29, edited 0.05) CGGACTGCACACATGGGTAGGATCGTGCACGCGAGGTAGGATCGTGCACGCGAAGTTATTC”, the “fraction of edited reads among all mapped reads” value was 0.0974 in experiment [1]; 0.052 in [2]; 0.0804 in experiment [3]; 0.0597 in experiment [4]; 0.0541 in the experiment with Tucidinostat (Chidamide); 0.0594 with Pemetrexed. For the same target, the “fraction of edited reads among all mapped reads” value in [5] was found to be 0.0586; in experiment [6], 0.043; in the experiment with Kenpaullone it was 0.128; with Genistein, 0.0716; in experiment [7], 0.0306; in the experiment with Mercaptopurine (6-MP), 0.0811. Further, the “fraction of edited reads among all mapped reads” value in experiment [8] was 0.0574. Further, the “fraction of microhomology deletions among edited reads” value in [9] is 0.319; in experiment [10] it was 0.293; in experiment [11], 0.294; in experiment [12], 0.34; in experiment [13] it was 0.252; in experiment [14], 0.308. Moreover, in experiment [15], the “fraction of microhomology deletions among edited reads” value came to 0.252.
Take “31.0 (DMSO control at this site: 1-bp insertion 0.315, MH deletion 0.329, edited 0.026) ACCTCCACAGGCTGGGTGGCCCGGAGGCTGGGCGGCCCGGAGGCTGGGCTGGGCGAGTATC”: the “fraction of edited reads among all mapped reads” value worked out at 0.0451 in experiment [1]; 0.0289 in experiment [2]; 0.0207 with Tucidinostat (Chidamide); 0.0406 in the experiment with Pemetrexed; 0.0296 in experiment [5]; 0.0243 in experiment [6]. In addition, the “fraction of edited reads among all mapped reads” value came out at 0.0456 in the experiment with Kenpaullone; 0.026 in the experiment with Genistein; 0.0134 in experiment [7]; 0.0491 with Mercaptopurine (6-MP); 0.0301 in experiment [8]. For the same target, the “fraction of microhomology deletions among edited reads” value in [9] came out at 0.32; in experiment [10], 0.349; in experiment [11], 0.458; in [12] it was 0.276; in experiment [13], 0.519; in experiment [14], 0.5. In experiment [15], the “fraction of microhomology deletions among edited reads” value was 0.405.
In the case of “45.0 (DMSO control at this site: 1-bp insertion 0.017, MH deletion 0.666, edited 0.101) TTACACAGCATGAACTGCTAGGTGATGATGTCAGATTCGGTTTTACTAACTTCTCCAAAAA”, the “fraction of edited reads among all mapped reads” value in [1] is 0.195; in experiment [2], 0.111; in experiment [3] it was 0.151; in experiment [4], 0.127; in the experiment with Tucidinostat (Chidamide), 0.0928; in the experiment with Pemetrexed it was 0.0998. Besides, the “fraction of edited reads among all mapped reads” value in experiment [5] came to 0.0941; in experiment [6], 0.069; in the experiment with Kenpaullone, 0.233; in the experiment with Genistein it was 0.139; in [7] it was 0.0613; with Mercaptopurine (6-MP), 0.128. For the same target, the “fraction of edited reads among all mapped reads” value in experiment [8] stood at 0.092. The “fraction of microhomology deletions among edited reads” value came to 0.623 in [9]; 0.655 in experiment [10]; 0.62 in [11]; 0.654 in experiment [12]; 0.631 in [13]; 0.655 in experiment [14]. Moreover, the “fraction of microhomology deletions among edited reads” value in [15] turned out to be 0.622.
For the target “32.0 (DMSO control at this site: 1-bp insertion 0.03, MH deletion 0.85, edited 0.898) AGAAGTCCAGGATCAGGGGGACTGGGGTCGGGAGGGTGGGGCAGGAAGGAAGCCAGAATCA”, the “fraction of edited reads among all mapped reads” value was 0.946 in experiment [1]; 0.904 in [2]; 0.925 in experiment [3]; 0.917 in experiment [4]; 0.9 in the experiment with Tucidinostat (Chidamide); 0.87 with Pemetrexed. The “fraction of edited reads among all mapped reads” value in experiment [5] is 0.891; in [6], 0.849; in the experiment with Kenpaullone it was 0.951; with Genistein it was 0.923; in [7] it was 0.84; with Mercaptopurine (6-MP), 0.906. The “fraction of edited reads among all mapped reads” value in [8] was 0.874. Moreover, the “fraction of microhomology deletions among edited reads” value in [9] was 0.93; in experiment [10] it was 0.904; in experiment [11], 0.914; in [12], 0.912; in [13], 0.901; in experiment [14], 0.905. The “fraction of microhomology deletions among edited reads” value in experiment [15] is 0.895.
